For seven compounds, residual activity results are on record in ChEMBL document CHEMBL2218924, “A broad activity screen in support of a chemogenomic map for kinase signalling research and drug discovery” (Biochem J, 2013).

Molecules are shown by their SMILES.

In assay [1] the target is T1, Serine/threonine-protein kinase BRSK2 (Homo sapiens) (UniProt Q8IWQ3).
T1 sequence (whole entry): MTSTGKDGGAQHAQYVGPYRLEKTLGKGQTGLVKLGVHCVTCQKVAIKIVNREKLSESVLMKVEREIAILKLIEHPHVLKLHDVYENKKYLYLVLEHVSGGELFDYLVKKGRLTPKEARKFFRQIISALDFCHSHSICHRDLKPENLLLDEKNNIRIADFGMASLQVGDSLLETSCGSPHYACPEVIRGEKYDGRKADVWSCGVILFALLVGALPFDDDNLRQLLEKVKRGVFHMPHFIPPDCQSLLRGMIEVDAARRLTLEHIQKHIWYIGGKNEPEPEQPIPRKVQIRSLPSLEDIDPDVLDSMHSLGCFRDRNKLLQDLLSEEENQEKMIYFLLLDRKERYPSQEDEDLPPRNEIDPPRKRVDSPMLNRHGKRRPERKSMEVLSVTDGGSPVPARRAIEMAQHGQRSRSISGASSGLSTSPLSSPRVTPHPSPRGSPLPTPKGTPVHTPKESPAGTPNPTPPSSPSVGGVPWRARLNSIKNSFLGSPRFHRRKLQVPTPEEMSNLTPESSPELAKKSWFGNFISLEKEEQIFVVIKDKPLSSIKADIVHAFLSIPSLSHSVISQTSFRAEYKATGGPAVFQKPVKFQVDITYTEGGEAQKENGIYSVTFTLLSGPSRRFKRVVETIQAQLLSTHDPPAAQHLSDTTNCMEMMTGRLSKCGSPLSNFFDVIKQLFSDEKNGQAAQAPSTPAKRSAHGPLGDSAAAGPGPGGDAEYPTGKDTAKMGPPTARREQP
The following applies: at 1 µM.

The target in assay [2] is T1, Serine/threonine-protein kinase BRSK2 (Homo sapiens). As to conditions: at 10 µM.
Assay [3] concerns the target T2, Cyclin-dependent kinase 1/cyclin B1 (Homo sapiens) (UniProt P06493+P14635). The following applies: at 1 µM.
Assay [4] deals with T2, Cyclin-dependent kinase 1/cyclin B1 (Homo sapiens). The following applies: at 10 µM.
The target in assay [5] is T3, Cyclin-dependent kinase 2/cyclin A (Homo sapiens) (UniProt P24941+P20248+P78396). As to conditions: at 1 µM.
Assay [6] addresses T3, Cyclin-dependent kinase 2/cyclin A (Homo sapiens). As to conditions: at 10 µM.
Assay [7] deals with T4, Cyclin-dependent kinase 2/cyclin E (Homo sapiens) (UniProt P24864+P24941+O96020). As to conditions: at 1 µM.
Assay [8] deals with T4, Cyclin-dependent kinase 2/cyclin E (Homo sapiens). As to conditions: at 10 µM.
Assay [9] has as its target T5, CDK3/cyclin E (Homo sapiens) (UniProt P24864+O96020+Q00526). The following applies: at 1 µM.
Assay [10] addresses T5, CDK3/cyclin E (Homo sapiens). As to conditions: at 10 µM.
Assay [11] addresses T6, Cyclin-dependent kinase 5/CDK5 activator 1 (Homo sapiens) (UniProt Q00535+Q15078). The following applies: at 1 µM.
The target in assay [12] is T6, Cyclin-dependent kinase 5/CDK5 activator 1 (Homo sapiens). The following applies: at 10 µM.
The target is the same in assay [13]. As to conditions: at 1 µM. The source holds these as a separate data set.
Assay [14] shares this target. The following applies: at 10 µM. This is another data set of the same source.
Assay [15] deals with T7, CDK6/cyclin D3 (Homo sapiens) (UniProt P30281+Q00534). As to conditions: at 1 µM.
In assay [16] the target is T7, CDK6/cyclin D3 (Homo sapiens). As to conditions: at 10 µM.
Assay [17] has as its target T8, Serine/threonine-protein kinase BRSK1 (Homo sapiens) (UniProt Q8TDC3).
T8 sequence (whole entry): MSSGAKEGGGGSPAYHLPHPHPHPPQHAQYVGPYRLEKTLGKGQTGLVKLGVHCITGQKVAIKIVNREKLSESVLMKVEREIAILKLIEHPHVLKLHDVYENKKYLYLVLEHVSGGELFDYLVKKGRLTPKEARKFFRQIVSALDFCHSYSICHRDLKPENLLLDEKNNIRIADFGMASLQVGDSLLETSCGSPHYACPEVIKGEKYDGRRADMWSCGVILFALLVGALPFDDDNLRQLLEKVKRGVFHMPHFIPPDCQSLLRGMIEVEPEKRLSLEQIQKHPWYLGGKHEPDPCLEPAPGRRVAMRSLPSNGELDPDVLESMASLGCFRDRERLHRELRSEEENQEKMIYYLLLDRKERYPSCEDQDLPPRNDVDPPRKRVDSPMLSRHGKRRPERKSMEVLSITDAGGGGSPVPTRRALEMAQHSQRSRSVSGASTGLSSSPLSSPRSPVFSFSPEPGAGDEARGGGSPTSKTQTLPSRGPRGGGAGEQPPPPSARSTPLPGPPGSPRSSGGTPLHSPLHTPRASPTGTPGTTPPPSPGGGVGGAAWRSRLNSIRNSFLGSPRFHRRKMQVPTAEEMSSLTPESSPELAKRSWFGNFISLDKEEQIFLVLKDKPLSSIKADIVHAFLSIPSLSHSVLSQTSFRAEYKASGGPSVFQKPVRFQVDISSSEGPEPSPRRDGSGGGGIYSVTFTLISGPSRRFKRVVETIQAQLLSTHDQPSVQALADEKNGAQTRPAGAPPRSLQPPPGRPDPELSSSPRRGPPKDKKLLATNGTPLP
As to conditions: at 1 µM.

For assay [18], the target named is T8, Serine/threonine-protein kinase BRSK1 (Homo sapiens). As to conditions: at 10 µM.
Assay [19] addresses T9, Cyclin-dependent kinase 7/ cyclin H (Homo sapiens) (UniProt P51946+P50613). The following applies: at 10 µM.
Assay [20] addresses T9, Cyclin-dependent kinase 7/ cyclin H (Homo sapiens). The following applies: at 1 µM.

T2 sequence (P06493 whole entry, looked up): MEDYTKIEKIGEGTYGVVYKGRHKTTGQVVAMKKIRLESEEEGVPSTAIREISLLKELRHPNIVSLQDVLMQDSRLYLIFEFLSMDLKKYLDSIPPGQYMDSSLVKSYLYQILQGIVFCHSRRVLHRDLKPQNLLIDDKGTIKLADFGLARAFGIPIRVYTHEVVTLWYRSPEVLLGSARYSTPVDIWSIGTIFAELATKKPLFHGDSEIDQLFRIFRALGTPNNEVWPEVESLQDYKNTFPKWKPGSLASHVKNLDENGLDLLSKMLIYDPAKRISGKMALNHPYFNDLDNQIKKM
T2 sequence (P14635 whole entry, looked up): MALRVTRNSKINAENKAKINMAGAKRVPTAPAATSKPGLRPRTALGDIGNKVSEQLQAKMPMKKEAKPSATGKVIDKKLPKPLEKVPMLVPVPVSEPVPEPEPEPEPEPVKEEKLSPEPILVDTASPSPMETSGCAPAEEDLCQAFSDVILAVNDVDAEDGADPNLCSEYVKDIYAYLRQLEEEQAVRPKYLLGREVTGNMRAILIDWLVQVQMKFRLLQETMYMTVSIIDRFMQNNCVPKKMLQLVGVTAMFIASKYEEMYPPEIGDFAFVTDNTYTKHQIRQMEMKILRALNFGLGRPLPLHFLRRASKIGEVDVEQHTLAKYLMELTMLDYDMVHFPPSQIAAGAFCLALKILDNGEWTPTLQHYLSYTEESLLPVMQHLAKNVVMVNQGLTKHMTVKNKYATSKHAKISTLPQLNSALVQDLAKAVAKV
T5 sequence (O96020 whole entry, looked up): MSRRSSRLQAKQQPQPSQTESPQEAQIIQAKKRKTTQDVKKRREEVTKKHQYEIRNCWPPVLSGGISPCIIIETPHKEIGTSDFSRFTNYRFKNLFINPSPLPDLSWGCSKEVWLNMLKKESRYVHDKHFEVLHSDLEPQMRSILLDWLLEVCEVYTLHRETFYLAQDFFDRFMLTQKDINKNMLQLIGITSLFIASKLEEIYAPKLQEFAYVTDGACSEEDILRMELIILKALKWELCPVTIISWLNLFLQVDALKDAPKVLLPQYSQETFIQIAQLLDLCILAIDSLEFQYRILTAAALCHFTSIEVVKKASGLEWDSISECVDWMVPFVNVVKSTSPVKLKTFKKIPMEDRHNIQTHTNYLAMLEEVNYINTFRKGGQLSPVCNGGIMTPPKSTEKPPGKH
T5 sequence (P24864 whole entry, looked up): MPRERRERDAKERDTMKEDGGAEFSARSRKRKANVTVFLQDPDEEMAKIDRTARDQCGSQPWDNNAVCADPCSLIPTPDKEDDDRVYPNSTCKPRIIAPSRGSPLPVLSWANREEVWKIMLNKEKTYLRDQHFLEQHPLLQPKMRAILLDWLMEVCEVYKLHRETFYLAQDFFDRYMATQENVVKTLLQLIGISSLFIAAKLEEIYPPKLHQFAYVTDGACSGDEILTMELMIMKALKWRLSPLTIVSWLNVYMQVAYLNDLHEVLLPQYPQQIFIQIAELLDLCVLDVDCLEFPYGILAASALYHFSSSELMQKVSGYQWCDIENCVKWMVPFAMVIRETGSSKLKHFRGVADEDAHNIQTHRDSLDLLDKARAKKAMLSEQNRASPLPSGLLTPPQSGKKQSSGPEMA
T5 sequence (Q00526 whole entry, looked up): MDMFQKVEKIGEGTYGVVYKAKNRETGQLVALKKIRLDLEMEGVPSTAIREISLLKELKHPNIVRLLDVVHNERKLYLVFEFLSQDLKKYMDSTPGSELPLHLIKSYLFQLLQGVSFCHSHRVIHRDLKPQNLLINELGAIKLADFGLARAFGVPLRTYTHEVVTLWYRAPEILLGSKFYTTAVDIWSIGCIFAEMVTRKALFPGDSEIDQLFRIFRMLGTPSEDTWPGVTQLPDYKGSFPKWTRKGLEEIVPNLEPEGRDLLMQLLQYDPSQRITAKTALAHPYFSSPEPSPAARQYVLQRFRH

In the case of `N#CCCc1ccc2c(c1)-c1[nH]c3ccc([N+](=O)[O-])cc3c1CC(=O)N2`, the residual activity came out at 39% in [1]; 13% in assay [2]; 3% in assay [3]; 0% in [4]; 0% in assay [5]; 1% in [6]. Also, the residual activity in assay [7] is 1%; in assay [8], -2%; in [9], 2%; in assay [10], 0%; in assay [11], -1%; in assay [12] it was 0%. Further, the residual activity in assay [13] is 0%; in assay [14], 0%; in assay [15] it was 30%; in assay [16], 8%.

Turning to `CO[C@H]1[C@@H](OC)C[C@H](C)[C@@H](OC)C2=CC(=O)C=C(NC(=O)/C(C)=C/C=C/[C@H](OC)[C@@H](OC(N)=O)/C(C)=C/[C@@H]1C)C2=O`, the residual activity in assay [17] amounted to 76%; in [18], 75%; in assay [1], 92%; in assay [2], 106%; in assay [3] it was 111%; in assay [4] it was 110%. Also, the residual activity was found to be 138% in [5]; 83% in assay [6]; 104% in assay [7]; 91% in assay [8]; 100% in [9]; 87% in [10]. Moreover, the residual activity in assay [11] was found to be 104%; in assay [12] it was 92%; in [13], 105%; in assay [14] it was 83%; in assay [15], 107%; in [16], 92%. The residual activity in assay [19] was 101%.

As for `Ic1cccc(CSc2nnc(-c3ccncc3)o2)c1`, the residual activity in assay [17] was 84%; in assay [18], 87%; in [1], 113%; in assay [2], 97%; in assay [3] it was 18%; in [4] it was 14%. Besides, the residual activity was 85% in assay [5]; 68% in assay [6]; 41% in assay [7]; 32% in assay [8]; 70% in assay [9]; 57% in [10]. For the same compound, the residual activity in assay [11] is 5%; in assay [12], 4%; in assay [13], 8%; in assay [14], 3%; in [15] it was 80%; in [16], 73%. In addition, the residual activity in assay [20] was determined as 93%; in assay [19] it was 72%.

For `C[C@@H](N)[C@H]1CC[C@H](C(=O)Nc2ccncc2)CC1`, the residual activity in assay [17] stood at 106%; in [18] it was 107%; in [1], 123%; in assay [2], 82%; in assay [4] it was 85%; in assay [9], 117%. For the same compound, the residual activity came to 112% in assay [10]; 99% in assay [11]; 85% in assay [12]; 117% in assay [13]; 78% in assay [14]; 108% in assay [15]. Further, the residual activity turned out to be 109% in assay [16], 101% in assay [20] and 93% in assay [19].

On to `N#C/C(=C(\N)Sc1ccc(N)cc1)c1ccccc1C(F)(F)F`, for which the residual activity was 85% in [17]; 74% in [18]; 105% in [1]; 103% in [2]; 104% in [3]; 96% in [4]. Moreover, the residual activity in [5] was 86%; in assay [7], 97%; in assay [8], 102%; in assay [9], 96%; in assay [10], 86%; in assay [11], 90%. Besides, the residual activity worked out at 92% in [12]; 110% in [13]; 100% in assay [14]; 98% in assay [15]; 88% in [16]; 102% in assay [20]. For the same compound, the residual activity in [19] came out at 94%.

As for `Nc1ccc2ncnc(NCCc3ccc(Oc4ccccc4)cc3)c2c1`, the residual activity in assay [18] is 49%; in assay [1], 113%; in assay [2], 99%; in assay [3] it was 99%; in assay [4] it was 95%; in assay [5], 92%. For the same compound, the residual activity was 80% in assay [6]; 98% in assay [7]; 90% in assay [8]; 107% in [9]; 90% in assay [10]; 99% in [11]. The residual activity in assay [12] turned out to be 85%; in assay [13], 123%; in assay [14], 98%; in assay [15], 114%; in assay [16], 96%; in [20] it was 98%. Besides, in assay [19], the residual activity worked out at 85%.

With `c1ccc(-c2n[nH]cc2-c2ccnc3ccccc23)nc1`, the residual activity in assay [17] came to 104%; in [18], 58%; in assay [8] it was 94%; in assay [9], 83%; in [10], 79%; in [11] it was 83%. Further, the residual activity is 63% in assay [12], 98% in assay [20] and 95% in assay [19].
